Measurements as given in the supplement of paper PMC6555819.

System: FXR:RXRa (NR concentration 270 nM, RXRa partner concentration 90 nM)
Test: PBM binding z-score (relative to random genomic background probes); higher = stronger binding; sequences stand for … in GC…GCGATTGACAGCGTAGAATGAAGG
Procedure, shortened: (§1)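 For binding z-scores, the reference was random background probes on custom Agilent 4×180K protein-binding microarrays. These arrays were incubated 1 h with ligand-free nuclear receptor dimers in PBS pH 7.4, 2% milk, 0.02% Triton X-100, 1 mM DTT, 0.2 mg/mL BSA and 0.4 mg/ml salmon testes DNA. Fluorescence was scanned after antibody detection of each partner (one per run) and regression-normalized.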

| Sequence | PBM binding z-score |
| --- | --- |
| TTACCAAGGAGAAAGGTCGTTGATGCACGCCTTG | 1.02 |
| GCTATTAGTTGAAAGGGCATCCGAATGATTCTCG | 0.204 |
| ATATGTGGGTTAAGGGTCATTCAGGTTGGTTCGC | 5.26 |
| TAGCCTAGGTCATGCGGGCCGGTATAGTGTCGGC | 4.25 |
| ATCTCTAGGTAAAGATAGTTCGGTGAATGCAAAT | 0.128 |
| TAGTCTAGGTCAGATCGGGCCAGTATACGCTATA | 1.81 |
| AGTCAAAGTTCAGGACGAGGTAACGTCAAGCACG | 4.26 |
| TCTGCTAGGTCAACGCTGGTCAGCTAATCTGCTA | 3.47 |
| TCTTGTAGACCAGCAGGTTAAGAAAGCTGGCCAA | 0.124 |
| CCTAGTTGGTTAGGAGGTCACACACCGGATATGA | 3.07 |
| TCTCGGAGGACACGAAGGTCAGAGTTTTCCAGAG | 1.18 |
| GCTTACGGGTCAAAGGTTATAGGATGAATAGAAT | 7.58 |
| TCTTGTATATCAAAGGTTAAGAAAGCCGAAGCCT | 1.57 |
| CGTCCAAGGTTAATGCTAGGTCAGTGAAAGCATT | 1.98 |
| CGAACTAGGTCATCGACAGGACAGTGAATAGTAA | 3.83 |
| CCATACAGGTGAGAAGGTAACTCAGCCTCGATTA | 0.317 |
| CAAATTAGGTCAAGAGGTCAAAGTCCGCTTCCCG | 7.34 |
| TCATATAGGTAATACGGGTGAAAGTCGGCATCTA | 0.703 |

System: LXRa:RXRa (NR concentration 270 nM, RXRa partner concentration 90 nM)
Test: as above
Procedure, shortened: as §1

| Sequence | PBM binding z-score |
| --- | --- |
| TCATATAGGTAAACAGGTGAAACTCCGTAAGTTA | 1.06 |
| TCTAGCAAGCCAGAGGGTCACTCAAGAGGTACGG | 0.684 |
| ACAGACCGGTGAGTGAAGGTAACTCAGCTGGACG | -0.178 |
| CCGACTGGGGCAAGATTACCATAACGCACAGCCA | -0.432 |
| GGAACGAGGGCAAAGTCGATAGCATCTGTCGACG | 0.379 |
| ACTATCAGTTGAGACGAGGGCAACCGATAGGTTG | 0.0109 |
| AATACACGGTCACTAGGCCAGAGTAGGTACGAAT | 1.45 |
| TCTCGGAGGACACGAGAGGTCAGAGCTCGACATC | 3.37 |
| ACAGACAGGTGATGAACGTAACTCAGGCTATCAT | -0.174 |
| ATACCAAGGTGATCGTGAGGTCGTTGTTACTAAC | 1.11 |
| GCTACCAGGCCATTTGGGTCACTCAATGACGGGC | 0.0663 |
| TCGAGTCGGTTACCAATGGGGCATTCAGCTTTCT | -0.101 |
| TATCGGAGGACACGAAGGTCAGAGCTTTCCAGAG | 1.65 |
| ATCGAAAGGTCGTTAGGTGAGTATACAGAAAGGC | 3.54 |
| AGTCAAAGTTCATCTAGGTAACGTACGATATGCT | 6.13 |
| ACAGACAGGTGATTAAGGTAACTCAGGCTATCAT | 0.0407 |
| AGTCAAAGTTCACTAGGTAACGTATGATTCAGCT | 4.91 |
| TCTAATAGTTGAAGGGCAACCGACGAGTCCGTTT | 0.943 |
| GCTAGCAGGCCTTTTGGGTCACTCAATGACGGGC | -0.171 |
| GCTTACGGGTCAAAGGTTATATCATGAATAGAAT | 6.12 |

| Sequence | PBM binding z-score |
| --- | --- |
| TCTAGTTGCTCACGGAGGTCACACACGACGGGTA | 3.1 |
| CTCGAAAGATCGTGCTCAGGTGAGTATACCAAAC | -0.388 |
| TTACCAAGGAGAAAGGTCGTTGATGCACGCCTTG | 1.35 |
| GCTATTAGTTGAAAGGGCATCCGAATGATTCTCG | 0.581 |
| ATATGTGGGTTAAGGGTCATTCAGGTTGGTTCGC | 4.74 |
| TAGCCTAGGTCATGCGGGCCGGTATAGTGTCGGC | 3.22 |
| ATCTCTAGGTAAAGATAGTTCGGTGAATGCAAAT | 1.18 |
| TAGTCTAGGTCAGATCGGGCCAGTATACGCTATA | 1.91 |
| AGTCAAAGTTCAGGACGAGGTAACGTCAAGCACG | 3.98 |
| TCTGCTAGGTCAACGCTGGTCAGCTAATCTGCTA | 3.1 |
| TCTTGTAGACCAGCAGGTTAAGAAAGCTGGCCAA | 0.0452 |
| CCTAGTTGGTTAGGAGGTCACACACCGGATATGA | 3.38 |
| TCTCGGAGGACACGAAGGTCAGAGTTTTCCAGAG | 0.932 |
| GCTTACGGGTCAAAGGTTATAGGATGAATAGAAT | 5.53 |
| TCTTGTATATCAAAGGTTAAGAAAGCCGAAGCCT | 2.66 |
| CGTCCAAGGTTAATGCTAGGTCAGTGAAAGCATT | 4.46 |
| CGAACTAGGTCATCGACAGGACAGTGAATAGTAA | 2.6 |
| CCATACAGGTGAGAAGGTAACTCAGCCTCGATTA | 0.251 |
| CAAATTAGGTCAAGAGGTCAAAGTCCGCTTCCCG | 6.64 |
| TCATATAGGTAATACGGGTGAAAGTCGGCATCTA | 0.697 |
